Source: PubChem BioAssay (NMMLSC)
RGS7-Gao reg: regulators of human RGS7-Galphao interaction | P09471 | Multiplexed bead flow cytometry, RGS7-Galphao binding; actives lie on both sides | binding response (% of control), % at 10 µM | 220,000 compounds, 0.35% hits; in the data active = binding response below about 49% or above about 150%; inconclusive = no clear call, values can overlap the other calls; inactive = in between;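 also: fluorescent Galphao held in activated GDP-AlF4 state binding bead-coupled RGS7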
Target sequence (P09471 whole entry, looked up): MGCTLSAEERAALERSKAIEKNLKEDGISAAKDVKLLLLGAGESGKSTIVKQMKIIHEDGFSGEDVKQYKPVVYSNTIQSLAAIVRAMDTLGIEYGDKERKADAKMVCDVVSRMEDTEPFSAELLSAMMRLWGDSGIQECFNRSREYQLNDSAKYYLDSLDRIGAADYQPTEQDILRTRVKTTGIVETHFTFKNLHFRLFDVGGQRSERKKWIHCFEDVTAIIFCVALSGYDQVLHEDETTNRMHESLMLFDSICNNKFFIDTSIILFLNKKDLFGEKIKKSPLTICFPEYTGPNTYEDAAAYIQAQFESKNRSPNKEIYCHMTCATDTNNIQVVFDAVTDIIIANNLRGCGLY
GSH fluor: GSH bead compound fluorescence profile; 190,000 compounds, 0.25% hits; fluorescence (KMESF) at 10 µM; GSH beads flow cytometry, compound fluorescence 488/530 nm; stronger effect = higher value; in the data active = fluorescence above about 89;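 also: glutathione beads carrying GST-tagged Bcl family fusion proteins plus one bare bead set; values are compound well signal with DMSO vehicle wells as background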
RGS8-Gao reg: modulates binding of RGS8 to human Galphao. P09471. multiplexed bead flow cytometry; actives lie on both sides. response (percent of control binding), % at 10 µM. 220,000 compounds, 0.34% hits. AID 1423; in the data active = response below about 60% or above about 140%; inactive = in between;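 also: Galphao activated as the GDP aluminium fluoride complex binding bead-coupled RGS8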
Avidin bead fluor: avidin bead compound fluorescence profile. 220,000 compounds, 0.38% hits. Avidin beads, compound fluorescence 488/530 nm, flow cytometry; stronger effect = higher value. AID 1775. fluorescence (KMESF) at 10 µM; in the data active = fluorescence above about 47
RGS4-Gao reg: human RGS4-Galphao interaction regulation | Multiplexed bead flow cytometry, RGS4-Galphao binding; actives lie on both sides | binding response (% of control), % at 10 µM | 220,000 compounds, 0.33% hits; in the data active = binding response below about 49% or above about 150%; inactive = in between;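 also: fluorescent Galphao activated with aluminum fluoride binding bead-coupled RGS4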
RGS16-Gao: modulates binding between human RGS16 and Galphao. AID 1441. bead-based flow cytometry RGS16-Galphao binding, fluorescence; actives lie on both sides. 220,000 compounds, 0.38% hits. binding response (% of control), % at 10 µM;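 also: Galphao activated by GDP with aluminum fluoride before binding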
Target sequence (O15492 whole entry, looked up): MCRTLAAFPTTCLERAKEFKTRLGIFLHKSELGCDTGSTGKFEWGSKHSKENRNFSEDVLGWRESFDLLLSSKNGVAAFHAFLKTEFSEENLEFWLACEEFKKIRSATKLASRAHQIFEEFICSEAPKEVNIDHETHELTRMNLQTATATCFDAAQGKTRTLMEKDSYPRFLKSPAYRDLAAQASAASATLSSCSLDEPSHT
Target sequence (P09471 whole entry, looked up): as the sequence (P09471 whole entry, looked up) above
RGS4-Gao HTS: regulators of human RGS4-Galphao interaction. shares compounds with RGS16-Gao. multiplexed bead flow cytometry, RGS–Galpha-o binding. RGS4–Galpha-o binding response, % at 10 µM. 1,600 compounds, 99% hits. AID 1504;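 also: fluorescently labeled Galpha-o bound to GDP with aluminium fluoride binding biotinylated RGS beads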
Biotin-avidin: interferes with biotinylated probe binding to avidin beads | shares compounds with RGS16-Gao | streptavidin beads, fluorescein-biotin binding, flow cytometry | 1,700 tested, under 10 active | inhibition, % at 10 µM;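 active = inhibition above 50%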;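 also: median green fluorescence of gated singlet beads compared with DMSO control wells; 0% = DMSO wells and 100% = complete loss of bead fluorescence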
RGS8-Gao single: RGS8-Galphao interaction regulation, single point confirmation. bead-based flow cytometry RGS8-Galphao binding, fluorescence; actives lie on both sides. binding response (% of control), % at 10 µM. 1,700 compounds, 3% hits. shares compounds with RGS16-Gao. AID 1836; in the data active = binding response below about 72% or above about 130%; inactive = in between;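 also: Galphao activated as GDP AlF4 complex before binding bead RGS8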
RGS7-Gao confirm: confirmation of regulators of human RGS7-Galphao interaction; 1,700 compounds, 7.8% hits; shares compounds with RGS16-Gao; bead-based flow cytometry RGS7-Galphao binding; actives lie on both sides; response (percent of control binding), % at 10 µM; in the data active = response below about 75% or above about 130%; inactive = in between;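 also: fluorescent Galphao activated with GDP and aluminum fluoride binding bead-coupled RGS7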
RGS16-Gao conf: RGS16-Galphao interaction regulation, single point confirmation; bead-based flow cytometry, RGS16-Galphao binding; actives lie on both sides; shares compounds with RGS16-Gao; 1,700 compounds, 4% hits; AID 1838; response (% of control binding), % at 10 µM; in the data active = response below about 74% or above about 130%; inactive = in between;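 also: Galphao activated as the GDP aluminium fluoride complex binding bead-coupled RGS16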
RGS4-Gao confirm: confirmation of regulators of human RGS4-Galphao interaction. shares compounds with RGS16-Gao. RGS4-Galphao binding, multiplexed bead flow cytometry; actives lie on both sides. binding response (% of control), % at 10 µM. 1,700 compounds, 4% hits; in the data active = binding response below about 74% or above about 130%; inactive = in between
RGS19-Gao single: RGS19-Galphao interaction regulation, single point confirmation; 1,700 compounds, 5% hits; AID 1841; bead-based flow cytometry RGS19-Galphao binding; actives lie on both sides; shares compounds with RGS16-Gao; response (percent of control binding), % at 10 µM; in the data active = response below about 50% or above about 160%; inactive = in between;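 also: 100% = no compound control and 0% = blank background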
* marks the source's active call; other numbers are inactive results; i = inactive; ? = inconclusive; / = no result given; [ ] = another dose, or the depositor's remark. Most compounds without a hit are left out; they make up all but 1.2% or so of the library. Unless noted, no rule for the calls is given here.

SMILES	RGS7-Gao reg	GSH fluor	RGS8-Gao reg	Avidin bead fluor	RGS4-Gao reg	RGS16-Gao	Biotin-avidin	RGS8-Gao single	RGS7-Gao confirm	RGS16-Gao conf	RGS4-Gao confirm	RGS19-Gao single	others
CC1CCC2(CC1)NC(=S)N(c1ccccc1)N2 (configuration not stated)	171*[activator]	10	102	125*	140	105	0	94	94	92	95	98	RGS4-Gao HTS=140*
O=C(NCc1cccnc1)c1ccc(COc2ccc(Cl)cc2Cl)o1	99	19	99	10	101	101	/	/	/	/	/	/
CC1(c2nnc(Cc3ccccc3)o2)CC(c2cccc(Cl)c2)=NO1 (configuration not stated)	?	/	103	8	99	102	/	/	/	/	/	/
Cc1nn(-c2ccccc2)c2sc(C(=O)N3CCCCC3)cc12	/	47	/	/	/	/	-2	101	97	106	103	105
Nc1cc(S(=O)(=O)N2CCCCC2)ccc1Oc1ccccc1	?	14	100	8	100	98	/	/	/	/	/	/
Cc1cc(C)nc(/N=C2\NC(=O)CC3C(=O)NCCN23)n1 (configuration not stated)	12*	24	13*	4	21*	10*	0	105	95	101	102	79
CCN(CC)c1ccc(N=Cc2ccccc2[N+](=O)[O-])cc1	95	9	84	2	93	58	/	/	/	/	/	/
COc1ccc(-c2[nH]ncc2CN(C)CCN2CCOCC2)cc1F	-15*	15	6.9*	-2	-6.3*	-4.7*	-2	91	81	87	87	84
NNc1nc2ccc(Cl)cc2s1	100	17	102	15	102	99	/	/	/	/	/	/
O=C(CN(Cc1ccccc1)S(=O)(=O)c1ccc2c(c1)OCCO2)Nc1ccc2c(c1)OCCO2	261*[activator]	74	136	95*	184*[activator]	478	-2	101	100	98	101	93
COc1ccc(-n2c3c(cc(C(=O)NNc4ccccc4)c2=O)C(=O)CC(C)(C)C3)cc1	47*	13	59*	7	47*	43	-3	95	87	93	90	69
Cc1cc(S(=O)(=O)Nc2cc(C)c(O)c(C)c2)c(C)s1	/	30	/	/	/	/	2	99	94	96	100	73
CCN(C(=O)COC(=O)c1nn(-c2ccccc2)c(=O)c2ccccc12)C1CCS(=O)(=O)C1 (configuration not stated)	?	/	101	8	97	100	/	/	/	/	/	/
CCOC(=O)Cn1nc(-c2ccc(Cl)cc2)cc1N	100	6	101	10	102	103	/	/	/	/	/	/
N#CC(C(=O)OC1CCCCC1)c1nc2ccccc2nc1N1CCOCC1 (configuration not stated)	171*[activator]	4	96	110*	119	106	/	/	/	/	/	/	RGS4-Gao HTS=119*
Cc1ccc(C2=C(CC(=O)O)C(=O)CC2)cc1	91	7	76	6	92	22*	0	103	104	101	101	147	RGS4-Gao HTS=92*
CCOC(=O)c1ccc(NCn2c(=O)oc3ccccc32)cc1	92	22	88	10	97	-14*	-2	100	99	97	102	102	RGS4-Gao HTS=97*
Cc1onc(-c2c(Cl)cccc2Cl)c1NC(=O)NC1CCSC1 (configuration not stated)	?	/	101	17	111	102	/	/	/	/	/	/
Cc1ccc(NS(=O)(=O)c2cccc(C(=O)OCC(=O)NCc3ccco3)c2)cc1	148	231*	178*[activator]	8	163*[activator]	444	-1	97	93	94	93	74
N#Cc1ccc(C23CC4(C2)[C@H](CN(CC2CCCCC2)[C@@H]4c2ccccc2)C3c2ccc(Cl)nc2)cc1 (some centres not stated)	?	/	104	9	101	102	/	/	/	/	/	/
O=c1cc(-c2ccccc2Cl)oc2ccc([N+](=O)[O-])c(O)c12	96	19	101	11	96	103	/	/	/	/	/	/
Cc1cc(=O)oc2c(CN(CC(C)C)CC(C)C)c(O)ccc12	115	12	144*[activator]	4	119	249	i	99	103	100	101	99	RGS4-Gao HTS=119*
CCn1c(COc2cccc3cccnc23)nnc1SC(F)F	114	15	97	11	102	97	/	/	/	/	/	/
Cc1cc(Cl)c(S(=O)(=O)N2CCN(c3ccccn3)CC2)cc1OCC(=O)NC1CCCCC1	?	/	101	6	95	96	/	/	/	/	/	/
CCCc1cc(-n2ccnc2)n2c(nc3ccccc32)c1C#N	151*[activator]	150*	119	84*	162*[activator]	192*[activator]	7	101	119	110	111	138
Cc1cc(N)ccc1N1CCCC1	50	0	54*	1	58	39	/	/	/	/	/	/	RGS4-Gao HTS=58*
O=C(Nc1cccc(O)c1)c1noc2c1CCCCC2	/	32	/	/	/	/	1	107	106	110	103	103
CCc1c(C(=O)NNC(=S)NC2CCCCC2)csc1C	?	15	101	8	98	100	/	/	/	/	/	/
O=C(/C=C/c1cccnc1)c1ccc(NC(=O)c2cccc(Br)c2)cc1	100	21	99	5	101	101	/	/	/	/	/	/
COc1cccc(/C=N/NC(=O)CCc2c(C)n[nH]c2C)c1O	?	/	96	7	89	95	/	/	/	/	/	/
